Measured values: PubChem BioAssay (NCATS)
Records with an inconclusive call do not appear. Calls of active or inactive are those of the source. Unless noted, the call rests on the fitted dose curve; in most records, active means well fitted curve in either direction with a large enough effect (not every such curve was filed as active); inconclusive means small, poorly fitted or top-dose-only effect, or another doubt; inactive means flat fitted curve, though single readings scatter.

Tests used:
[1] = biological target: Lysosomal acid glucosylceramidase (Homo sapiens) (UniProt P04062); assay: Glucocerebrosidase-p2 (AID 348; in the data active means potency below about 10 µM; further: potency means the concentration at half of the fitted maximal effect); details: purified GBA, blue fluorogenic substrate, 40 min
In short: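 Compounds titrated from 0.6 nM upwards against 0.2 nM enzyme in pH 5.9 citric acid/KH2PO4, taurocholate, tween-20; blue fluorogenic substrate 80 uM, 40 min room temperature, stopped and read Ex 365/Em 440 for AC50.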

[2] = AP1 Signaling Pathway (AID 357); details: ME-180 AP-1-bla reporter, EGF-induced, beta-lactamase ratio, 5 h; at 7.69 µM (top of the series) unless noted; further: on the % scale 0 is the no-effect control and ±100 the full control effect
In short: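 AP-1-bla ME-180 cells with beta-lactamase reporter under AP-1 response element, stimulated with EC50 EGF; compounds titrated, 5 hours at 37 degrees Celsius. CCF4 read at 460/530 nm ratio; positive and negative modulators judged by AC50.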

[3] = biological target: Cytochrome P450 1A2 (Homo sapiens) (UniProt P05177); assay: p450-cyp1a2 (AID 410; calls by dose curve; further: potency means the concentration at half of the fitted maximal effect;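 on activity change, negative = inhibition: -100% = full effect of reference inhibitor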); details: recombinant CYP1A2, luciferin-ME demethylation, luminescence; series mostly up to 57 µM
In short: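 Human CYP1A2 (20nM) demethylated Luciferin-ME at its Km (100uM) in 100mM KPO4. After 10 min compound preincubation, NADPH regeneration ran the reaction 60 min at room temperature. Luciferin was read by luminescence, normalized to 57 uM furafylline.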

[4] = NFAT Signaling Pathway (AID 444); details: Jurkat NFAT-bla M1, carbachol, beta-lactamase ratio, 5 h; at 7.69 µM (top of the series) unless noted;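 further: carbachol stimulus at about its EC50 of 1 µM final; on the % scale 0 is the no-effect control and ±100 the full control effect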
In short: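 Jurkat cells with NFAT-driven β-lactamase reporter and co-expressed M1 receptor, stimulated with carbachol (final 1 uM, ~EC50), compound titration, 5 h at 37 °C. CCF4 loaded 1 h at RT; 460/530 nm ratio gave %activity and AC50.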

[5] = Stat Signaling Pathway (AID 446); details: ME-180 SIE beta-lactamase reporter, IL-6 stimulated, 5 h; at 7.69 µM (top of the series) unless noted;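 further: ME-180 cervical cancer cells given 40 pM IL-6 alongside compound; SIE-controlled beta-lactamase reporter measured as 460/530 nm FRET emission ratio; on the % scale 0 is the no-effect control and ±100 the full control effect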
In short: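 Screening format detects activators and inhibitors alike: ME-180 SIE-bla cells stimulated at 40 pM IL-6 for 5 hrs with compound, then dual-emission beta-lactamase read at 405 nm excitation.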

[6] = biological target: Glucocorticoid receptor (Homo sapiens) (UniProt P04150); assay: GR-EFC Redistribution (AID 451; calls by dose curve; further: potency means the concentration at half of the fitted maximal effect); details: CHO-K1 GR-EFC translocation, beta-gal luminescence, 2 h
In short: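 CHO-K1 cells expressing nuclear EA and GR-ED fragments of b-gal; compounds titrated up to 46 uM final, 2 h at 37 C. GR nuclear translocation read as complemented b-gal luminescence after 1 h RT detection.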

[7] = biological target: Mitogen-activated protein kinase 10 (Mus musculus) (UniProt Q61831); assay: JNK3 AlphaScreen Assay (AID 530); details: JNK3 lysate, c-Jun phosphorylation; series mostly up to 57.1 µM;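 further: kinase came from lysate of stimulated human HepG2 cells; signal reports phosphorylation of biotinylated GST-cJun 1-79 at Ser73 with 10 µM ATP; on the % scale 0 is the no-effect control and ±100 the full control effect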
In short: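 qHTS format: compounds tested as titrations against IL-1beta/TNF-alpha-activated HepG2 lysate JNK3 with biotin-GST-cJun substrate and 10 uM ATP at room temperature. Loss of anti-phospho-cJun AlphaScreen signal indicates inhibition.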

[8] = biological target: 3',5'-cyclic-AMP phosphodiesterase 4B (Homo sapiens) (UniProt Q07343); assay: qHTS Assay for Inhibitors of PDE-IV (AID 607; active means well fitted activation curve with a large enough effect in the main read-out, with a control signal flat, not every such curve was filed as active; further: % of control where 0% means no effect); details: HEK293 ACTOne CNG channel cells, membrane potential fluorescence; series mostly up to 22.9 µM
In short: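 The readout is membrane depolarisation from a cAMP-sensing CNG channel, detected with a potential dye at ex 535/em 590. Cells were HEK293-derived (endogenous PDE-IV) at 1000 cells/well, titrated up to 22.9 uM final.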

[9] = biological target: Cytochrome P450 3A4 (Homo sapiens) (UniProt P08684); assay: qHTS Assay for Activators of Cytochrome P450 3A4 (AID 885; active means well fitted curve in the direction sought with a large enough effect; an effect the other way counts as inactive or inconclusive; further: nearly all actives have a fitted effect of over 65% in size; further: potency means the concentration at half of the fitted maximal effect); details: recombinant CYP3A4, Luciferin-PPXE luminescence, 60 min; series mostly up to 57.1 µM
In short: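 Steps: enzyme/substrate mix dispensed; compound added, 10 min RT; NADPH regeneration solution added, 60 min RT; luciferin detection buffer stops reaction; 20 min later luminescence measured.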

[10] = qHTS Assay for Lipid Storage Modulators (AID 1519; calls by dose curve); details: Drosophila S3 cells, BODIPY lipid droplet/cell ratio, laser cytometry, cells loaded with oleic acid; for activity change, negative = inhibition: at 57.5 µM (top of the series)
In short: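 Cells seeded at 5,000 per well were treated with compounds over a concentration series and loaded with oleic acid (400 uM, as added). Lipid droplet fluorescence (488 nm excitation, 500-530 nm channel) was read by laser-scanning cytometry and normalized to 20 uM Triacsin C.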

[11] = Primary qHTS for small molecule stabilizers of the endoplasmic reticulum resident proteome: Secreted ER Calcium Modulated Protein (SERCaMP) assay (AID 1508630; active means well fitted curve in the direction sought with a large enough effect; an effect the other way counts as inactive or inconclusive; further: on the % scale 0 is the no-effect control and ±100 the full control effect); details: SH-SY5Y GLuc-SERCaMP (Gaussia luciferase released on ER calcium loss) secretion, thapsigargin, luminescence; series mostly up to 38.4 µM
In short: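 GLuc-SERCaMP-expressing SH-SY5Y cells, pretreated 16 h with compound, are challenged with thapsigargin to empty ER calcium stores; after 4 h, coelenterazine is added directly to the medium and luminescence is imaged.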

[12] = measured here: cell count channel max response
[13] = measured here: lipid channel max response

Chain of Cytochrome P450 1A2 (Homo sapiens) (P05177 whole entry, looked up): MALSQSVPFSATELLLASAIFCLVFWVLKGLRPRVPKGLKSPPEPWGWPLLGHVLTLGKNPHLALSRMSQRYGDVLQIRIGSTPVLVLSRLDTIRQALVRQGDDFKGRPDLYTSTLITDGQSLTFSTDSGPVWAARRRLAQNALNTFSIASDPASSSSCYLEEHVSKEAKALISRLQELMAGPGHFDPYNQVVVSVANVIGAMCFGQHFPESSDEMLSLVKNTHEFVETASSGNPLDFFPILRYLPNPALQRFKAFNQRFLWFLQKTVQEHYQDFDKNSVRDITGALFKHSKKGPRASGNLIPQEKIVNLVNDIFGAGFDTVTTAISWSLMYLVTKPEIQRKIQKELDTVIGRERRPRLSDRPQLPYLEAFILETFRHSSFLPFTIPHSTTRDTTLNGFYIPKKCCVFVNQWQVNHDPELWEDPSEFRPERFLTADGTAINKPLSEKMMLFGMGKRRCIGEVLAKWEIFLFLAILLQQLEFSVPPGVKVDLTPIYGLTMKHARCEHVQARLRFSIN
Chain of Lysosomal acid glucosylceramidase (Homo sapiens) (P04062 whole entry, looked up): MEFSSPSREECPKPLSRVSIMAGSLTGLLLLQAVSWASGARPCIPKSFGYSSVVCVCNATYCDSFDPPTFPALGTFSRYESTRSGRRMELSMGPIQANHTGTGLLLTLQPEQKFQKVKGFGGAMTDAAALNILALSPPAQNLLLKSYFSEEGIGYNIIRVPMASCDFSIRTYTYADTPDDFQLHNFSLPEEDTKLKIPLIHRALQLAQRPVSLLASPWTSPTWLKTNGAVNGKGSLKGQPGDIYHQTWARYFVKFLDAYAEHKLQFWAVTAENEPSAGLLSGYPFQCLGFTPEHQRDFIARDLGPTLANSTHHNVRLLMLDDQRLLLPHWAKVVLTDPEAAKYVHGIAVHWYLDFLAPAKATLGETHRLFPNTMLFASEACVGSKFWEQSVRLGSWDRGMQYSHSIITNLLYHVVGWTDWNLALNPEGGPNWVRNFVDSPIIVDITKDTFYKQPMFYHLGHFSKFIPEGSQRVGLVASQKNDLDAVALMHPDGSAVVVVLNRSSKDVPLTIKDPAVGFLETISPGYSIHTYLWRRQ
Chain of 3',5'-cyclic-AMP phosphodiesterase 4B (Homo sapiens) (Q07343 whole entry, looked up): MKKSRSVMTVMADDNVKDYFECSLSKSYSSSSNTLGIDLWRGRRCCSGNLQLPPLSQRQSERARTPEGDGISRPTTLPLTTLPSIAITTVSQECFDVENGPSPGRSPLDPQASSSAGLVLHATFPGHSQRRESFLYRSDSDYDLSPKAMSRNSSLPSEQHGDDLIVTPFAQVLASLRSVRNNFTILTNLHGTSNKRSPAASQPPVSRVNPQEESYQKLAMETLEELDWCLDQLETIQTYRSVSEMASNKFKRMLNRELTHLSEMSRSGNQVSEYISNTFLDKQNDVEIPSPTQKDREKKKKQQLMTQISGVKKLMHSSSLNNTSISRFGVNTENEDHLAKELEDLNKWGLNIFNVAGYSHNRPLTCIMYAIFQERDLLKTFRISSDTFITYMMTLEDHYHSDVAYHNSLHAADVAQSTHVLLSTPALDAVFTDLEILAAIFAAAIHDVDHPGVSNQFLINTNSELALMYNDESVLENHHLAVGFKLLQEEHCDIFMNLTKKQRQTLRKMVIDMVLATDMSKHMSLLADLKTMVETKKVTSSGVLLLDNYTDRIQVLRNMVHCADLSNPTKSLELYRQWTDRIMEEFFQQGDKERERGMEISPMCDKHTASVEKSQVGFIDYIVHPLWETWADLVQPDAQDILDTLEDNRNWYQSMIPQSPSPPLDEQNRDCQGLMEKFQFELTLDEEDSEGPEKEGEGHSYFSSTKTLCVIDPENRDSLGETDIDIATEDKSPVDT
Chain of Glucocorticoid receptor (Homo sapiens) (P04150 whole entry, looked up, the tested form may be a part): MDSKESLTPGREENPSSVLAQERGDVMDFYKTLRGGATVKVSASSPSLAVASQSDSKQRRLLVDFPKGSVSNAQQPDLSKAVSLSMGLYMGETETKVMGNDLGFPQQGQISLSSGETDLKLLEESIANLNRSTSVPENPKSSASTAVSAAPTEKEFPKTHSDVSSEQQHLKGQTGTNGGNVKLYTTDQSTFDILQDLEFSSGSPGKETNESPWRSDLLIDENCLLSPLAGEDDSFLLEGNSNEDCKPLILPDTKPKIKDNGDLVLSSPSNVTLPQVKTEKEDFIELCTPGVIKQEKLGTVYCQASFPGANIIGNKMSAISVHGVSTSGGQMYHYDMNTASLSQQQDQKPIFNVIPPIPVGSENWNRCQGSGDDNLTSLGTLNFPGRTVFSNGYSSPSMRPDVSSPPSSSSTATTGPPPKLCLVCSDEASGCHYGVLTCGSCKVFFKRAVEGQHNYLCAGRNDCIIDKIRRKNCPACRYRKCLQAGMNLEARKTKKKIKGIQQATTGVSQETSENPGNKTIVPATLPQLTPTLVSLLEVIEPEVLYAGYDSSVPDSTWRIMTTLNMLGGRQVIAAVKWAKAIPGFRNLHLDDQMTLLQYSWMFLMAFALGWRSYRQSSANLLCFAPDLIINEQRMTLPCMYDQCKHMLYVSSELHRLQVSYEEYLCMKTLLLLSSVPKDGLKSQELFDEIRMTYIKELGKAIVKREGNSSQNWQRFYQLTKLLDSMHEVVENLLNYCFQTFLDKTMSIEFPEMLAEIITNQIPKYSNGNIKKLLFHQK
Chain of Cytochrome P450 3A4 (Homo sapiens) (P08684 whole entry, looked up): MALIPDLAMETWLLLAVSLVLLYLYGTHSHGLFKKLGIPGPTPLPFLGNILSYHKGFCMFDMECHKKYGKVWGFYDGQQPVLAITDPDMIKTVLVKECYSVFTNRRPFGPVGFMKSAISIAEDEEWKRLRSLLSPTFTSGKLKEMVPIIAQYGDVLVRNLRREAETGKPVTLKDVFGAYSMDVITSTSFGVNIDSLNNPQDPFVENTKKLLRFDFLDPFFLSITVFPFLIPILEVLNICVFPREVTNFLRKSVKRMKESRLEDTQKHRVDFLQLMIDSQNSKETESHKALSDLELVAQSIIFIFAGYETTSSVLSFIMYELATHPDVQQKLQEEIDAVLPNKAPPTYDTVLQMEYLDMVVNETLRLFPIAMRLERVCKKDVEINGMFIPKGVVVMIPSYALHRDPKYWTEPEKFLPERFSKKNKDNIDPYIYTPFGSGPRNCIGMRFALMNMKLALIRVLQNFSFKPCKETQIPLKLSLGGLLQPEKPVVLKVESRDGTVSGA

O=C(c1ccco1)N1CCC[C@@]2(CCN(Cc3nccs3)C2)C1
12.9%: max response [10, 13]
5.76%: max response [10, 12]
inactive: Potency [1] > 11.4 µM | activity change, negative = inhibition [2] 1.19% | Potency [3] | activity change, negative = inhibition [4] -14% | activity, negative = inhibition [5] -3.91% | Potency [6] > 46 µM | outcome [7] | Potency [8] | Potency [9] | activity change, negative = inhibition [10] 4.23% | Potency [11]

N#Cc1cccc(NC(=O)N2CC[C@@]3(CCCN(C(=O)c4ccncc4)C3)C2)c1
17.2%: max response [10, 12]
21.1%: max response [10, 13]
inactive: Potency [1] > 11.4 µM | activity change, negative = inhibition [2] -19.8% | Potency [3] | activity change, negative = inhibition [4] 1.61% | activity, negative = inhibition [5] 4.09% | Potency [6] > 46 µM | outcome [7] | Potency [8] | Potency [9] | activity change, negative = inhibition [10] 1.67% | Potency [11]

N#Cc1cccc(NC(=O)N2CC[C@@]3(CCCNC3)C2)c1
-6.65%: max response [10, 12]
inactive: Potency [1] > 11.4 µM | activity change, negative = inhibition [2] 9.42% | Potency [3] | activity change, negative = inhibition [4] 9.18% | activity, negative = inhibition [5] -4.17% | Potency [6] > 46 µM | outcome [7] | Potency [8] | Potency [9] | activity change, negative = inhibition [10] 1.94% | Potency [11]
-1.99%: max response [10, 13]

COc1ccccc1CN1CC2(CCN(C(=O)c3cnccn3)CC2)C1
inactive: Potency [1] > 11.4 µM | activity change, negative = inhibition [2] 2.43% | Potency [3] | activity change, negative = inhibition [4] -17.5% | activity, negative = inhibition [5] -6.42% | Potency [6] > 46 µM | outcome [7] | Potency [8] | Potency [9] | activity change, negative = inhibition [10] 3% | Potency [11]
20.3%: max response [10, 13]
12%: max response [10, 12]

CS(=O)(=O)N1CCC[C@@]2(CCN(Cc3nccs3)C2)C1
9.38%: max response [10, 12]
inactive: Potency [1] > 11.4 µM | activity change, negative = inhibition [2] -5.88% | Potency [3] | activity change, negative = inhibition [4] 5.31% | activity, negative = inhibition [5] 4.77% | Potency [6] > 46 µM | outcome [7] | Potency [8] | Potency [9] | activity change, negative = inhibition [10] 7.12% | Potency [11]
20.5%: max response [10, 13]

COc1ccc(C(=O)N2CCC[C@@]3(CCN(C(=O)Nc4ccccc4)C3)C2)cc1
8.67%: max response [10, 12]
inactive: Potency [1] > 11.4 µM | activity change, negative = inhibition [2] -19.4% | activity change, negative = inhibition [4] 12.1% | activity, negative = inhibition [5] -4.43% | Potency [6] > 46 µM | outcome [7] | Potency [8] | Potency [9] | activity change, negative = inhibition [10] 10.7% | Potency [11]
active: Potency [3] 15.8 µM
24.1%: max response [10, 13]

Cc1noc(C)c1C(=O)N1CCC2(CCCN(Cc3nccs3)C2)CC1
22.3%: max response [10, 13]
inactive: Potency [1] > 11.4 µM | activity change, negative = inhibition [2] -7.07% | Potency [3] | activity change, negative = inhibition [4] -16.6% | activity, negative = inhibition [5] -1.5% | Potency [6] > 46 µM | outcome [7] | Potency [8] | Potency [9] | activity change, negative = inhibition [10] 5.37% | Potency [11]
14.6%: max response [10, 12]

CS(=O)(=O)N1CCC2(CCCN(c3ccccn3)C2)CC1
15.6%: max response [10, 13]
inactive: Potency [1] > 11.4 µM | activity change, negative = inhibition [2] -3.01% | activity change, negative = inhibition [4] 4.17% | activity, negative = inhibition [5] 7.37% | Potency [6] > 46 µM | outcome [7] | Potency [8] | Potency [9] | activity change, negative = inhibition [10] 2.39% | Potency [11]
active: Potency [3] 25.1 µM
5.95%: max response [10, 12]

CC(C)NC(=O)N1CCCC2(CCN(C(=O)c3ccncc3)CC2)C1
inactive: Potency [1] > 11.4 µM | activity change, negative = inhibition [2] -8.19% | Potency [3] | activity change, negative = inhibition [4] 8.27% | activity, negative = inhibition [5] -5.11% | Potency [6] > 46 µM | outcome [7] | Potency [8] | Potency [9] | activity change, negative = inhibition [10] 3.7% | Potency [11]
22%: max response [10, 13]
13.8%: max response [10, 12]

CC(=O)N1CCC2(CC1)CN(C(c1ccccc1)c1ccccc1)C2
active: Potency [9] 15.8 µM
21%: max response [10, 13]
inactive: Potency [1] > 11.4 µM | activity change, negative = inhibition [2] 14.1% | Potency [3] | activity change, negative = inhibition [4] -5.45% | activity, negative = inhibition [5] -8.55% | Potency [6] > 46 µM | outcome [7] | Potency [8] | activity change, negative = inhibition [10] 1.46% | Potency [11]
13.6%: max response [10, 12]

COC(=O)N1CCC2(CCCN(c3ccc(-c4ccccc4)cc3)C2)CC1
active: Potency [3] 20 µM
-21.4%: max response [10, 13]
11%: max response [10, 12]
inactive: Potency [1] > 11.4 µM | activity change, negative = inhibition [2] -0.311% | activity change, negative = inhibition [4] -18.6% | activity, negative = inhibition [5] 3.59% | Potency [6] > 46 µM | outcome [7] | Potency [8] | Potency [9] | activity change, negative = inhibition [10] -29.2% | Potency [11]

O=C(Nc1ccccc1)N1CC2(CCN(C(=O)c3ccncc3)CC2)C1
active: Potency [3] 10 µM
-2.29%: max response [10, 13]
inactive: Potency [1] > 11.4 µM | activity change, negative = inhibition [2] 12.1% | activity change, negative = inhibition [4] 7.64% | activity, negative = inhibition [5] -1.5% | Potency [6] > 46 µM | outcome [7] | Potency [8] | Potency [9] | activity change, negative = inhibition [10] 3.73% | Potency [11]
-8.48%: max response [10, 12]

COc1ccc(NC(=O)N2CCCC3(CCN(C(=O)c4c(C)noc4C)CC3)C2)cc1
14.4%: max response [10, 12]
inactive: Potency [1] > 11.4 µM | activity change, negative = inhibition [2] -6.4% | Potency [3] | activity change, negative = inhibition [4] 7.7% | activity, negative = inhibition [5] -0.272% | Potency [6] > 46 µM | outcome [7] | Potency [8] | Potency [9] | activity change, negative = inhibition [10] 3.9% | Potency [11]
18.8%: max response [10, 13]
